Rows were chosen to be rich in hits. Some 8.6% of all compounds tested hit in one or more screens of this group.
MARV entry inh: Marburg virus entry inhibition | Marburg virus pseudotype entry/binding inhibition, cell-based | Potency, µM (top dose mostly 49.2 µM), usual class: inhibitors | hit rate 6.5% among 18,000 | AID 720532
Lassa entry: blocks Lassa virus binding or cell entry; Lassa virus pseudotyped entry inhibition, cell-based qHTS; Potency, µM (titrated, usually from 49.2 µM), usual class: inhibitors; hit rate 4.1% among 18,000; AID 720533
Hits are given with their value; . = inactive; ? = inconclusive; / = no result given; ! = not active in a repeat; [ ] = dose if it differs, or a comment. The call rests on the fitted dose curve; tested in HEK293 cells.

SMILES	MARV entry inh	Lassa entry
C[C@H]1C=CCC(=O)N[C@@H](c2ccc3ccccc3c2)[C@@H](C)C=CCC(=O)N[C@@H]1c1ccc2ccccc2c1	.[8.59 µM]	.[8.59 µM]
Cc1cc2c(c(=O)n1Cc1ccccc1)[C@H]1O[C@](c3ccsc3)(Cc3cc(C#N)ccc31)O2	.[8.59 µM]	.[8.59 µM]
C#Cc1ccccc1C[C@]1(C(=O)OC)C=C[C@H](C)[C@@H](c2ccccc2Br)N1C(=O)C(F)(F)F	.[8.59 µM]	.[8.59 µM]
CC(C)n1cnc2c(NCc3ccccc3)nc(NCCO)nc21	.	.
C=CC[C@@H]1C=C(C(=O)OC)N(C(=O)C(F)(F)F)[C@@H](c2ccccc2Br)[C@@H]1C	.[8.59 µM]	.[8.59 µM]
COc1cc(/C=C/C(=O)c2cccs2)cc(OC)c1OC	?	32µM
COc1c(O)c2c(=O)cc(OC)c3c4c(OC)cc(=O)c5c(O)c(OC)c(C[C@@H](C)OC(=O)c6ccccc6)c(c(c1C[C@@H](C)OC(=O)Oc1ccc(O)cc1)c23)c54	?	32µM
COc1ccc(-c2cc3ccccc3c(=O)o2)cc1	.	.
C#C[C@]1(OC(C)=O)CC[C@H]2[C@@H]3CCC4=C/C(=N/O)CC[C@@H]4[C@H]3CC[C@@]21CC	.	28µM
O=C(O)/C=C\C(=O)O	.	.
CCCCCC(=O)N1C[C@@H](O)[C@H](n2cc(COC(=O)c3ccccc3)nn2)C[C@H]1c1ccccc1	.	.
CC[C@@]1([C@@H]2O[C@@H]([C@H]3O[C@@](O)(CO)[C@H](C)C[C@@H]3C)C[C@@H]2C)CC[C@H]([C@]2(C)CC[C@]3(C[C@H](O)[C@@H](C)[C@@H]([C@@H](C)[C@@H](OC)[C@H](C)C(=O)O)O3)O2)O1 (stereo in doubt)	3.98µM!	2.82µM!
COC(=O)C1=C(C)N(Cc2ccccc2)C(=O)NC1c1ccco1 (centres undefined)	.[8.59 µM]	.[8.59 µM]
O=C(C=Cc1ccccc1)Nc1cccc(C(=O)NCCCc2ccccc2)c1	.	.
O=C1Cc2c([nH]c3ccc(Br)cc23)-c2ccccc2N1	.	.
CCOC(=O)NN=Cc1ccccc1-c1cc(OC)ccc1OC	.[8.59 µM]	.[8.59 µM]
CN1CCN2c3ncccc3Cc3ccccc3C2C1 (centres undefined)	?	.
COc1ccc([C@H]2Sc3ccccc3N(CCN(C)C)C(=O)[C@H]2OC(C)=O)cc1	.	?
COc1cc([C@@H]2c3cc4c(cc3[C@@H](OC3OC5COC(C)OC5C(O)C3O)[C@H]3COC(=O)[C@H]23)OCO4)cc(OC)c1O (some centres undefined)	?	7.9µM
CC(C)[C@H]1C(=O)N2CCC[C@H]2[C@]2(O)O[C@](NC(=O)[C@@H]3C[C@@H]4c5cccc6[nH]cc(c56)C[C@H]4N(C)C3)(C(C)C)C(=O)N12	7.1µM	.
CCN(CC)CCCN=C1NC(c2cccc(F)c2)C(C(=O)OC)=C(C)N1Cc1ccccc1 (centres undefined)	?	.[8.59 µM]
CCC[C@H]1CN(c2ccc(Br)cc2)C(=O)[C@H]1CC(=O)Nc1ccccc1	?	.
CCCCCCCc1cc2ccccc2c2c(C=O)c(CCCC)c(C(=O)OC)n12	?	.[8.59 µM]
O[C@H](CCCN1CCN(c2ncc(F)cn2)CC1)c1ccc(F)cc1	.	.
COc1cc2c(cc1O)-c1c(O)c(OC)cc3c1[C@H](C2)N(C)CC3	.	.
SMILES	MARV entry inh	Lassa entry
CC1(C)CC[C@]2(C(=O)O)CC[C@]3(C)C(=CCC4[C@@]5(C)CC[C@H](O)C(C)(C)C5[C@H](O)C[C@]43C)C2C1 (some centres undefined)	.	32µM
CC(C)(C)c1cc(/C=C(\C#N)C(N)=S)cc(C(C)(C)C)c1O	4.5µM	28µM
COC(=O)CC1C2(C)CC34OC5(C)O[C@@]6(C7/C(=C(/O)C(C)C)C(=O)OC(c8ccoc8)[C@]7(C)C(OC(C)=O)C(OC(C)=O)[C@]6(O5)[C@@]13C)C(OC(C)=O)[C@]4(O)C2OC(=O)C(C)C (some centres undefined)	?	.
CN(C)c1nc(NC2CCC(NC(=O)c3ccc(F)c(F)c3)CC2)nc2ccccc12 (centres undefined)	2.82µM	15.8µM
CN[C@@H](C)Cc1ccccc1	.	.
COC(=O)CC=C[C@H](C)[C@@H](OCc1ccccc1Br)C(C)C	.[8.59 µM]	/
O=C(Nc1cc(C(=O)Nc2ccc(S(=O)(=O)O)cc2S(=O)(=O)O)cc(C(=O)Nc2ccc(S(=O)(=O)O)cc2S(=O)(=O)O)c1)Nc1cc(C(=O)Nc2ccc(S(=O)(=O)O)cc2S(=O)(=O)O)cc(C(=O)Nc2ccc(S(=O)(=O)O)cc2S(=O)(=O)O)c1	.	.
CO[C@H](c1ccccc1Br)[C@H](C)C=CCCO	?	.[8.59 µM]
COc1cc(OC)c2c(-c3ccccc3)cc(=O)oc2c1C(CCN1CCOCC1)c1ccc(N(C)C)cc1 (centres undefined)	10µM	?
Cc1ncc2c(c1CNC(=O)c1ccccc1F)CCN(C(=O)c1[nH]c3ccc(Cl)cc3c1C)C2	?	10µM
CCN1C(=NCCCCO)NC(c2cccc(C(F)(F)F)c2)C(C(=O)OC)=C1C (centres undefined)	.[8.59 µM]	.[8.59 µM]
COc1ccccc1O	.	.
CC(C)[C@@]1(NC(=O)[C@@H]2C[C@H]3c4cccc5[nH]cc(c45)C[C@@H]3N(C)C2)O[C@]2(O)[C@H]3CCCN3C(=O)CN2C1=O	?	.
CCCC[C@]12Cc3cc(C#N)ccc3[C@H](O1)c1c(c3ccccc3oc1=O)O2	.[8.59 µM]	.[8.59 µM]
O=C1CCCC=C1C(O)CCOCc1ccccc1 (centres undefined)	.[8.59 µM]	.[8.59 µM]
CCN(CC)CCCC(C)Nc1cc(/C=C/c2ccccc2Cl)nc2cc(Cl)ccc12 (centres undefined)	16µM	?
NC(=Nc1ccccc1)NC(=O)c1nc(Cl)c(N)nc1N	?	.
C=C(C(C)=O)C(O)C=Cc1ccco1 (centres undefined)	.[8.59 µM]	.[8.59 µM]
CN1CCC(=C2c3ccccc3Sc3ccccc32)CC1	4µM	?
CN1CCCCC1CCN1c2ccccc2Sc2ccc(S(C)=O)cc21 (centres undefined)	8.9µM!	?
COCC1=C2c3ccccc3[C@H](C[N+](=O)[O-])C(C(=O)OC)(C(=O)OC)C[C@@H]2n2c(=O)n(-c3ccccc3)c(=O)n2C1	.	7.1µM!
CC=CCCN1C=C(C(=O)OCC)C(c2ccccc2)NC1=O (centres undefined)	.[8.59 µM]	.[8.59 µM]
CCN(CC)CCOC(=O)C(Cc1cccc2ccccc12)CC1CCCO1 (centres undefined)	10µM	?
O=C1NCC2(CCN(CCc3ccccc3)CC2)O1	.	.
Cc1cccc(CNc2ncnc3ccc(-c4ccc5c(c4)OCO5)cc23)c1	.	.
SMILES	MARV entry inh	Lassa entry
CN1CCN(c2ncnc3ccc(-c4ccccc4C#N)cc23)CC1	.	.
C[C@@H]1CC2CCC[C@@H]2[C@]2(O1)C(=O)Nc1cccc(Br)c12 (some centres undefined)	.[8.59 µM]	.[8.59 µM]
C[C@H]1CC[C@H]2C(=O)N(Cc3ccccc3)C[C@@H](O)CN2[C@H]1c1cccc(Br)c1	.[8.59 µM]	/
CC(C)[C@H]1c2ccc(F)cc2CC[C@@]1(CCN(C)CCCc1nc2ccccc2[nH]1)OC(=O)C1CC1	8.9µM	?
CCc1cc2c(nc1CC)CCN(CCC(C)=NOC[C@@H](O)[C@H]1O[C@@H]3OC(C)(C)O[C@H]3[C@@H]1O)C2	.[8.59 µM]	.[8.59 µM]
CN1[C@@H]2CC[C@H]1CC(O[C@@H](c1ccccc1)c1ccc(Cl)cc1)C2 (some centres undefined)	4.5µM	10µM
CCN1C(=NCCc2cccnc2)NC(c2ccccc2)C(C(=O)OC)=C1C (centres undefined)	?	.[8.59 µM]
